MCF10A rerep – DNA re-replication induction in MCF 10a cells; MCF 10A DNA re-replication, Hoechst nuclear intensity, 48 h; Potency, µM (series often up to 46.1 µM), actives largely listed as activators; 2.9% of 350,000 active; AID 624296; also: nearly all actives have a fitted effect of over 50% in size
SW480 rerep – DNA re-replication induction in SW480 cells; SW480 DNA re-replication, Hoechst DNA content imaging, 48 h; AID 624297; Potency, µM (doses to about 46.1 µM), actives largely listed as activators; 1.8% of 340,000 active; also: nearly all actives have a fitted effect of over 55% in size
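Per well, 250 cells were exposed to pinned compound for 48 hr. Nuclear DNA was visualised with Hoechst (40 min, 37 C) and total object intensity recorded by fluorescence scanning.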
KB-V1 MDR tox – KB-V1 MDR subline cytotoxicity; KB-V1 MDR cells viability, CellTiter-Glo, 72 h; Potency, µM (titrated, usually from 46.1 µM), actives largely listed as cytotoxic; 3.4% of 400,000 active; also: nearly all actives have a fitted effect of over 60% in size
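Cytotoxicity toward P-gp-expressing KB-V1 cells was determined as loss of CellTiter-Glo luminescence after 72 h at 37 degrees C. Compounds were tested in quantitative HTS format across a concentration range, with curves fitted to normalized data.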
HT1080NT lethal – kills 2HG-producing HT-1080-NT fibrosarcoma cells. 1.6% of 360,000 active. Potency, µM (doses to about 46.1 µM), actives largely listed as cytotoxic. HT-1080-NT fibrosarcoma viability, CellTiter-Glo ATP luminescence, 48 h;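 also: NT is the 2HG producing partner of a matched IDH1 knockdown line; nearly all actives have a fitted effect of over 55% in size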
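Viability of the 2HG-overproducing fibrosarcoma line after 48 hours of compound exposure at 37 degrees C was determined by luminescence with CellTiter-Glo, and concentration-effect curves were then fitted and categorized.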
KB-3-1 tox – kills parental KB-3-1 adenocarcinoma cells; AID 1347075; KB-3-1 viability, CellTiter-Glo ATP luminescence, 72 h; 1.4% of 400,000 active; Potency, µM (top dose mostly 46.1 µM), most hits filed as cytotoxic; also: nearly all actives have a fitted effect of over 60% in size
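Cytotoxicity in the drug-sensitive parental line KB-3-1 was scored as loss of CellTiter-Glo luminescence following 72 h incubation with compound. Values come from curve fitting of normalized concentration-response data.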
HT1080 IDH1KD tx – kills HT-1080 cells with IDH1 knockdown; HT-1080 IDH1 knockdown viability, ATP luminescence, 48 h; Potency, µM (top dose mostly 46.1 µM), most hits filed as cytotoxic; 2% of 360,000 active; AID 686971
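Knockdown cells (IDH1KD HT-1080) received compounds 2 h after plating at 750 cells/well and were kept 48 h at 37 °C in 5% FBS RPMI. A CellTiter-Glo luminescence read gave % activity for curve fitting.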
Hits are given with their value; n = inactive; u = inconclusive; x = no result shown; ! = not active in a repeat; [ ] = dose if it differs, or a comment. Sampled rows, rich in hits. Any-hit rate of the full collection: about 8%. Calls follow the shape of the dose curve; as a rule, active = well fitted curve in the direction sought with a large enough effect; inconclusive = small, poorly fitted or top-dose-only effect, or another doubt; inactive = no such curve, though single readings can be large; an effect the other way counts as inactive or inconclusive.

SMILES	MCF10A rerep	SW480 rerep	KB-V1 MDR tox	HT1080NT lethal	KB-3-1 tox	HT1080 IDH1KD tx
CCSc1nn(CC(=O)Nc2cccc(CC)c2)c(N)c1S(=O)(=O)c1ccccc1	x	x	n	x	u	x
N#C/C(=N/Nc1ccc(OC(F)(F)F)cc1)C(N)=S	u	n	u	23µM	u	16µM
Cc1cc(C)c(NC(=O)C(=O)NCC(c2cccnc2)N2CCN(Cc3ccccc3)CC2)c(C)c1 (stereo not given)	x	x	n	x	n	x
CCOc1ccccc1NC(=S)NC1CCCCC1	n	n	23.1µM	n	n	u
Cc1cccc(NC(=O)C2CCCN(S(=O)(=O)c3cccc4nsnc34)C2)c1 (stereo not given)	15µM	u	n	n	n	n
O=C(NC(=S)Nc1ccccc1N1CCCC1)c1ccc(-c2cccc([N+](=O)[O-])c2)o1	n	21µM	16µM	u	u	u
Cc1cccn2c(=O)c(C(=O)N3CCN(c4ccccc4F)CC3)cnc12	x	x	n	x	n	x
Cc1ccccc1Oc1ncnc2oc(-c3ccccc3)cc12	u	n	n	n	n	n
Cc1ccc(-c2nc3cccnc3s2)cc1NS(=O)(=O)c1ccc2c(c1)OCCO2	u	u	u	u	n	u
CC1CC(C(F)F)n2nc(C(=O)Nc3sc4c(c3C#N)CCC(C(C)(C)C)C4)nc2N1 (stereo not given)	u	n[9.22 µM]	u	n	16µM	n
COCCN(C(=O)CCl)C(C(=O)NC1CCCCC1)c1ccccc1C (stereo not given)	u	13µM	21µM	u	13µM	13µM
O=c1cc(-c2ccccc2)oc2ccc3ccccc3c12	x	x	21µM	n	n	n
COc1ccc(Cl)cc1NC(=O)CN(C)CC(=O)N1CC(=O)Nc2ccccc21	u	n	n	n	n	n
O=C(Nc1c2ccccc2nc2ccccc12)C(Cl)(Cl)Cl	13µM	u	n	n	u	n
Cc1onc(-c2ccccc2)c1C(=O)Nc1sc2c(c1C#N)CCC(C)C2 (stereo not given)	n	n	u	13µM	u	n[9.24 µM]
N#C/C(=C/c1ccc(-c2ccc(S(N)(=O)=O)cc2)o1)C(=O)Nc1ccccc1	n	n	n	n	n	n
Cc1ccc(P(C)(=O)c2ccc(C)cc2)cc1	n	n	n	n	n	n
Nc1nc(C(F)(F)F)cc(=O)n1N	n	n	u	n	u	n
Cc1ccc(S(=O)(=O)NCC(=O)OCC(=O)N2CC(C)OC(C)C2)cc1 (stereo not given)	n	n	u	n	n	n
Cc1ccc(Cn2cc(S(=O)(=O)c3ccccc3)c(=O)c3cc(F)c(N4CCOCC4)cc32)cc1	x	x	n	x	n	x
Cc1ccc(C(=O)CCS(=O)(=O)c2ccc(F)cc2)cc1	u	u	n	n	u	n
O=C(Nc1cccc2cccnc12)c1ccc(-c2cccc(Cl)c2)o1	x	x	n	x	n	x
CCCn1nnc(NC(=O)c2ccc(Br)cc2)n1	n	n	n	n	n	u
CC(C)Cn1c(SC(C)C(=O)Nc2ccc3c(c2)OCCO3)nc2ccccc2c1=O (stereo not given)	n	n	21µM	n	n	n
Cc1ccc(NS(=O)(=O)c2ccc(-c3cnc(C4CC4)o3)cc2)cc1N(C)C	x	x	n	x	n	x
SMILES	MCF10A rerep	SW480 rerep	KB-V1 MDR tox	HT1080NT lethal	KB-3-1 tox	HT1080 IDH1KD tx
O=C(CSc1nc2ccccc2c(=O)n1NC(=O)Cc1ccccc1)NCc1ccco1	n	n	18.4µM	n	n	n
Cc1ccnc(NC(=O)CCCOc2cc(=O)n(C)c3ccccc23)c1	15µM	7.3µM	8.2µM!	u	3.7µM!	u
CCCOc1ccc(CCc2n[nH]c(=S)n2-c2ccccc2)cc1	n	n	n	n	n	n
Cc1ccc(CNC(=O)c2cc3sccc3n2Cc2ccc(Cl)cc2)cc1	x	x	n	x	n	x
Cc1ccc(C)c(CN2C(=O)c3ccccc3S(=O)(=O)c3ccc(C(=O)Nc4cc(F)ccc4F)cc32)c1	x	x	n	x	n	x
COc1ccc(C(=O)Nc2ccccc2-c2nc3ccccc3s2)cc1OC	x	x	n	x	n	x
CCc1cc(CC)c(/C=N/NC(N)=O)c(CC)c1	n	n	n	n	n	n
O=C(NC1CCCc2ccccc21)C1CCN(S(=O)(=O)c2ccccc2F)CC1 (stereo not given)	n	n	7.3µM	n	n	n
O=C1NC[C@H](c2ccccc2)OC(=O)[C@H](Cc2ccc(F)cc2)CC/C=C/C[C@@H]1CC(=O)N(CCO)Cc1ccccc1	u	n	n	u	n	x
CCCCCN1C=CC(=C2C(=O)c3ccccc3C2=O)C=C1	n	n	9.2µM	23.1µM	n	9.2µM
O=C(Nc1ccccc1)c1ccc(NCCN2C(=O)CCC2=O)c([N+](=O)[O-])c1	n	n	n	n	n	n
CN(Cc1ccccc1)C(=O)CCSc1nc(-c2ccc3c(c2)OCO3)cc(C(F)(F)F)n1	n	n	2.59µM	n	n	u
CC1(C(=O)NS(=O)(=O)Cc2ccccc2)CCN1C(=O)C1(c2ccc(Cl)cc2)CC1 (stereo not given)	x	x	n	n	n	n
COc1cc(CNCCN2CCOCC2)ccc1OCc1ccc(Cl)cc1Cl	u	u	u	26µM	u	21µM
COc1ccccc1NC(=O)Nc1cnccn1	n	n	4.1µM	n	u	n
Cc1ccc([N+](=O)[O-])cc1N/C=C1\CCc2ccccc2C1=O	n	n	n	n	n	n
Cc1ccc(S(=O)(=O)NCC(c2ccco2)S(=O)(=O)c2ccccc2)cc1 (stereo not given)	u	n	n	n	n	n
COc1cccc(C2=NOC(C(=O)NCc3ccc(F)cc3)C2)c1 (stereo not given)	0.73µM	n	u	n	n	u
COc1ccc(-c2noc(-c3ccccc3C(=O)N3CCOCC3)n2)cc1	n	n	9.2µM	n	n	n
COc1ccccc1N1CCN(C(=O)NCc2ccc(Cl)cc2)CC1	n	n	n	n	n	n
COc1ccc(-c2cc(C)nc3c(-c4ccc(OC)c(OC)c4)c(C)nn23)cc1	x	x	n	x	n	x
N#C/C(=C\c1cccc(Oc2ccc(C(F)(F)F)cc2[N+](=O)[O-])c1)c1nc2ccccc2[nH]1	18µM	n	n	n	n	n
COc1ccc(Nc2nc(C(=O)NCc3ccco3)cs2)cc1	n	n	16µM	n	16µM	n
Cc1ccc(S(=O)(=O)C2CS(=O)(=O)CC2O)cc1 (stereo not given)	n	n	n	n	n	n
